Measurements from PubChem BioAssay (NCI).
Compounds without any hit were thinned out: in the full panel of roughly 83,000, 20% have a hit.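 Testing used 96-well plates and a 48-hour single-concentration exposure. Example: -40 means 40% of the starting cells died.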 Values without a mark were called inactive. The source made the active and inactive calls. The calls were made as follows: active = growth percent below 10; inactive = the rest.

Experiments:
Assay in all cases: NCI-60 one-dose screen, 48 h (100 = growth as untreated, 0 = no growth, -100 = all killed)
Conditions in all cases: 10 µM unless noted
SR leukemia = test system: SR leukemia
RPMI-8226 leukemia = test system: RPMI-8226 leukemia
OVCAR-8 ovarian = test system: OVCAR-8 ovarian
OVCAR-5 ovarian = test system: OVCAR-5 ovarian
OVCAR-4 ovarian = test system: OVCAR-4 ovarian
SK-OV-3 ovarian = test system: SK-OV-3 ovarian
IGROV1 ovarian = test system: IGROV1 ovarian
OVCAR-3 ovarian = test system: OVCAR-3 ovarian
HS 578T breast = test system: HS 578T breast
NCI/ADR-RES ovarian = test system: NCI/ADR-RES ovarian
BT-549 breast = test system: BT-549 breast
MDA-MB-435 melanoma = test system: MDA-MB-435 melanoma
SW-620 colon = test system: SW-620 colon
MCF7 breast = test system: MCF7 breast
HCT-116 colon = test system: HCT-116 colon
KM12 colon = test system: KM12 colon
HCC-2998 colon = test system: HCC-2998 colon
T-47D breast = test system: T-47D breast

SMILES	growth (SR leukemia)	growth (RPMI-8226 leukemia)	growth (OVCAR-8 ovarian)	growth (OVCAR-5 ovarian) [%]	growth (OVCAR-4 ovarian)	growth (SK-OV-3 ovarian)	growth (IGROV1 ovarian) [%]	growth (OVCAR-3 ovarian)	growth (HS 578T breast)	growth (NCI/ADR-RES ovarian)	growth (BT-549 breast)	growth (MDA-MB-435 melanoma)	growth (SW-620 colon)	growth (MCF7 breast)	growth (HCT-116 colon)	growth (KM12 colon)	growth (HCC-2998 colon) [%]	growth (T-47D breast)
CCc1c(Nc2ccc(C)cc2)[nH]c(N)nc1=S	94.4%	115%	101%	98.9	107%	111%	104	119%	94.8%	105%	100%	104%	107%	91.3%	98.3%	104%		
Cc1ccc(/C=C/C(=O)c2ccc(N)cc2)c(C)c1	-45.1% (active)	33%	17.3%	103	73%	122%	12	21.7%	100%	62.2%	89.6%	77%	-69.1% (active)	35%	35.8%	63.3%	106	
C=C(C)[C@H]1CC/C(C)=C/CC[C@]2(C)O[C@H]2CC/C(COC(=O)[C@@H](OC(C)=O)[C@H](NC(=O)c2ccccc2)c2ccccc2)=C\[C@@H]1O	51.2%	54.8%	93.9%	106	85.7%	94.1%		104%	91%	88.1%	97.1%	92.3%	105%	81.2%	89.6%	99.6%	96.5	73.6%
COc1cc(NCCCN(CC(C)C)C2CCCC2)c2ncccc2c1	16.8%	35.5%	59.2%	96.3	22.5%	84.6%	50.6	52.6%		71.8%	75.6%	89.2%	41.4%	0.473% (active)	37.8%		92.4	29.9%
COc1ccc(Cl)cc1NC(=O)c1c(NC(=O)C(F)(F)C(F)(F)F)sc2c1CCCCC2	4.32% (active)	-31.9% (active)	10.5%	21.6	7.67% (active)	-19.6% (active)	20.3	6.24% (active)	-3.45% (active)	3.81% (active)	-4.71% (active)	8.76% (active)	12.8%	4.9% (active)	-0.0954% (active)	3.84% (active)	15.9	
c1ccc(-c2nn(-c3ccccc3)[n+](-c3cccc4ccccc34)n2)cc1	4.45% (active)	0.0671% (active)	-43.5% (active)	48.1	41.4%	66.3%	10.6	8.96% (active)	8.44% (active)	90.1%	13.4%	-50.3% (active)		11.7%	7.65% (active)	10.1%	20.8	
c1ccc(CCSc2ncnc3nc[nH]c23)cc1	52.8%	82.1%	66.9%	114	84.8%			116%	100%	99.2%	117%	79.5%	94.1%	88.3%	88.1%	93.6%	97.1	74.2%
O=C(Nc1cccc(Cl)c1)c1cc(Cl)ccc1O	12.3%	-20.9% (active)	9.51% (active)	12.3	27.4%		17.5	13.5%	-7.76% (active)	2.78% (active)	-6.47% (active)	5.73% (active)	6.44% (active)	4.21% (active)	6.01% (active)			-11.9% (active)
COc1ccc(NC(=O)c2sc3nc(C)c(C(O)c4ccc(OC)cc4)cc3c2N)cc1 (stereo not drawn)	4.21% (active)	39.8%	20.4%	50.6	50.4%	38.5%	29.1	16.7%	20.1%	16.1%	28.8%	-2.11% (active)	33.8%	13.7%	15.3%	20.7%	20.4	
Cn1c(=O)c2[nH]c(CCCc3nc4c([nH]3)c(=O)n(C)c(=O)n4C)nc2n(C)c1=O	129%	107%	90.4%	122	118%			128%	116%	109%	121%	111%	112%	92.8%	108%	118%	112	96.4%
